Assay outcomes as filed in PubChem BioAssay.
HPGD inh: qHTS Assay for Inhibitors of HPGD (15-Hydroxyprostaglandin Dehydrogenase); purified HPGD, NADH fluorescence kinetic, PGE2 substrate; 15-hydroxyprostaglandin dehydrogenase [NAD(+)] (Homo sapiens), P15428; Potency, µM, without a hit: top-dose activity change, negative = inhibition, hits mostly inhibitors; AID 894, 2007; actives 4.3% (n = 150,000); note: potency is the fitted concentration of half-maximal effect
Target sequence (P15428 whole entry, looked up): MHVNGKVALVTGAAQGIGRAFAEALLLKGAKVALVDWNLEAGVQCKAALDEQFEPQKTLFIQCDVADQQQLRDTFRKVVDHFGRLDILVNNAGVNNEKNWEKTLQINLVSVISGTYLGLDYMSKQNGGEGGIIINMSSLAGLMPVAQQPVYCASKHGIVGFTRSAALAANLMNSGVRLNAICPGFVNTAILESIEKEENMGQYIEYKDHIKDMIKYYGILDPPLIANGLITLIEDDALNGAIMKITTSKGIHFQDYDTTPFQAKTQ
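NADH formation kinetics: reaction with 30 uM PGE2 and 1 mM NAD+ (final), 20 nM enzyme, Tris-HCl pH 8 with Tween 20, after 15 min compound preincubation at room temperature. Fluorescence change, last versus first of five reads.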
IMPase cell inh: qHTS Assay for Identifying the Cell-Membrane Permeable IMPase Inhibitors; 120,000 tested, under 10 active; CHO-M1 cells, IP1 accumulation, HTRF TR-FRET ratio; inhibition (IP1 accumulation), % at 46.1 µM; Inositol monophosphatase 1 (Rattus norvegicus), P97697; active = well fitted curve in the direction sought with a large enough effect in the signal ratio, not every such curve was filed as active; inconclusive = small, poorly fitted or top-dose-only effect, or a change in a side signal; inactive = no such curve, though single readings can be large or run the other way; the % refers to the signal ratio;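 note: cells stimulated with carbachol in lithium chloride buffer; plate controls were DMSO basal wells for no effect and reference inhibitor wells for full effect; higher means more IMPase inhibition seen as more IP1 and lower FRET ratio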
Target sequence (P97697 whole entry, looked up): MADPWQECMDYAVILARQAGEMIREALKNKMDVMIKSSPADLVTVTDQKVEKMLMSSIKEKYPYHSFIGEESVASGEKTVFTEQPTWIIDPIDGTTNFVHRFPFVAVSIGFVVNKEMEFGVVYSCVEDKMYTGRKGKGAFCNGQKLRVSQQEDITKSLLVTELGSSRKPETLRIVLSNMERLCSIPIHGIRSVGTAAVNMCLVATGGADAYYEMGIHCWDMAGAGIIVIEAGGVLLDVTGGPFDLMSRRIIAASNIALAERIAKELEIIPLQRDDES
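In this qHTS, compounds (final up to 46 uM) act on CHO-M1 cells that are then activated through the M1 receptor with carbachol, in pH 7.4 buffer containing 50 mM LiCl, for 30 min. IP1 accumulation is quantified by the IP-One immunoassay.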
ALDH1A1 inh: qHTS Assay for Inhibitors of Aldehyde Dehydrogenase 1 (ALDH1A1); Purified ALDH1A1, NADH fluorescence, propionaldehyde substrate; Aldehyde dehydrogenase 1A1 (Homo sapiens), P00352; actives 7.3% (n = 220,000); Potency, µM (series often up to 75.3 µM), for inactives: top-dose activity, negative = inhibition, most hits filed as inhibitors;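 note: potency is the fitted concentration of half-maximal effect; plate controls were no enzyme wells and a reference inhibitor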
Luc counter: Counterscreen for Luciferase (Kinase-Glo TM) Inhibition; actives 0.28% (n = 200,000); Kinase-Glo luciferase, ATP luminescence, 8 min; Potency, µM (doses to about 38.3 µM), inactives show top-dose activity change, negative = inhibition, most hits filed as inhibitors; active = well fitted inhibition curve with a large enough effect; inconclusive = small, poorly fitted or top-dose-only effect; note: potency is the fitted concentration of half-maximal effect; nearly all actives have a fitted effect of over 60% in size
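Luminescence was the read-out, taken after 8-minute incubation at ambient temperature. Luciferase turned over luciferin with 10 uM ATP in imidazole pH 7.2 buffer containing KCl, MgCl2, Tween 20 and BSA.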
PNC inhibitor: High Content Assay for Compounds that inhibit the Assembly of the Perinucleolar Compartment; actives 3.1% (n = 140,000); activity change (PNC), negative = inhibition, % at 10 µM; AID 2417, 2010; PC3M PTB-GFP, PNC prevalence imaging, 16 h; hits give low values;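 active = readout at or below -70, meaning at least 70% loss of cells showing the perinucleolar compartment, a nuclear body marking cancer cells; inconclusive = readout between -30 and a set limit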;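 note: plate controls were DMSO wells for no effect and camptothecin positive control wells for full effect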
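PC3M cells stably expressing PTB-GFP, 750–1000 cells/well, treated 16 h at 37 °C with compound (23 nl of library stock), in duplicate. After paraformaldehyde fixation and Hoechst stain, imaged at 20x; PNC prevalence scored by image analysis.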
LMNA splice mod: qHTS Assay for Modulators of Lamin A Splicing; AID 1487, 2009; actives 0.01% (n = 200,000); Potency, µM (top dose mostly 46.1 µM), for the others: top-dose ratio change, negative = inhibition, most hits filed as inhibitors; HeLa LMNA splicing GFP/RFP minigene ratio, 48 h; active = well fitted inhibition curve with a large enough effect in the signal ratio, with a control signal flat, not every such curve was filed as active; inconclusive = small, poorly fitted or top-dose-only effect, or effect the other way, or a change in a side signal; the % refers to the signal ratio; note: potency is the fitted concentration of half-maximal effect
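S3 HeLa stable clones carrying a lamin A-EGFP splicing minigene plus DsRed2 were seeded at 600 cells/well in Opti-MEM with 2% FBS, pin-dosed and incubated 48 h at 37°C. Acumen cytometry (488 nm) gave the GFP/RFP total-intensity ratio.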
The depositor's hits bear a star; ? = inconclusive; . = no result shown; [ ] = remark or other dose. Rows were chosen to be rich in hits. Some 10% of all compounds tested hit in one or more screens of this group. Unless noted, calls come from the whole dose curve; as a rule, active = well fitted inhibition curve with a large enough effect (not every such curve was filed as active); inconclusive = small, poorly fitted or top-dose-only effect, or another doubt; inactive = no such curve, though single readings can be large or run the other way. Unless noted, % is set by controls: 0 for no effect and ±100 for the full control effect.

SMILES	HPGD inh	IMPase cell inh	ALDH1A1 inh	Luc counter	PNC inhibitor	LMNA splice mod
CCn1c(SCC(=O)c2ccccc2)nnc1-c1cnccn1	17.8µM*	-2.2	-7.9%	-2.3%	36.0	12.3%
C(=N\N1CCN(c2ccccn2)CC1)/c1ccccn1	.	.	-1.7%	.	.	.
COc1ccc(C(=O)NCC(=O)NCC(=O)OCC(=O)c2cccs2)cc1	-12.3%	.	15.8µM*	8.1%	?	4.2%
COc1ccc(C(=O)N2CCN(c3ccc([N+](=O)[O-])c(NCCc4ccc(OC)c(OC)c4)c3)CC2)cc1	-14.1%	.	?	2.5%	?	?
CC(C)CNC(=O)c1ccc(NC(=O)c2ccccc2[N+](=O)[O-])cc1	?	.	-1.0%	-4.6%	-84.5*	-15.8%
c1ccc(-c2noc(CSc3nnnn3-c3ccccc3)n2)cc1	-4.7%	3.9	11.2µM*	4.6%	-5.1	-4.9%
Cc1cc(=O)[nH]c2ccc(Cl)cc12	-18.4%	-4.8	9.6%	0.3%	-28.9	?
CCC(C)NC(=O)c1ccc(COc2ccccc2Cl)cc1 (stereo not given)	20µM*	9.7	11.1%	-3.6%	14.8	-16.2%
Cc1cc(C)c(S(C)(=O)=O)c(Oc2ccccc2C)n1	28.2µM*	9.4	10.0%	1.8%	59.4	5.3%
COc1cc(OC)cc(C(=O)N2CCC(c3ccncc3)CC2)c1	.	.	.	.	.	6.0%[46 µM]
COc1ccc(N2CCN(CCCNC(=O)c3sc4ncccc4c3-n3cccc3)CC2)cc1	.	.	.	.	.	-21.7%[46 µM]
Cc1ccc(C)c2[nH]c(=O)c(CCNC(=O)c3ccc(S(=O)(=O)N(C)C)cc3)cc12	-4.5%	3.7	22.4µM*	-0.9%	-4.9	-1.4%
CC(C)OC(=O)c1cccc(-c2ccc(C=O)o2)c1	-24.1%	.	6.31µM*	-0.5%	-108.0*	1.7%
Cc1ccc(S(=O)(=O)NNC(=S)Nc2ccccc2)cc1	11.2µM*	0.9	7.51µM*	-2.4%	34.6	8.5%
Cc1ccc(C(=O)CSc2nnc(-c3ccccc3N)n2C)cc1	-21.8%	-9.0	11.2µM*	-5.3%	-16.7	?
CC[C@@H]1Cn2c(c3nc(-c4cc(Cl)cc(Cl)c4Cl)nc-3n(C)c2=O)N1	?	.	?	-2.1%[39.9 µM]	.	.
CCCC(=O)Nc1cc(-c2nnc3c4ccccc4c(C)nn23)ccc1C	.	-0.7	.	.	.	.
FC(F)(F)c1cnc(-c2cnc(-c3ccccn3)nc2)c(Cl)c1	.	.	-3.7%	-19.2%	.	6.1%[46 µM]
CCOC(=O)N1CCN(c2ncnc3c2oc2nc(C(C)C)c4c(c23)CCC4)CC1	?	2.5	1µM*	-3.8%	12.3	8.9%
COc1ccccc1OCc1ccc(C(=O)N2CCN3CCCC3C2)cc1 (stereo not given)	20µM*	14.3	?	1.1%	-8.8	7.3%
CCOC(=O)C1CCCN(C(=O)CCS(=O)(=O)c2cc3c(cc2Cl)NC(=O)CO3)C1 (stereo not given)	.	.	.	.	.	14.6%[46 µM]
COc1ccc(C(=O)/C(=C/c2cccs2)c2nc3ccccc3o2)cc1	35.5µM*	16.8	2µM*	-1.2%	67.8	?
COc1ccc(-c2nn(-c3ccc(C)c(Cl)c3)c3c2cnc2cc(OC)c(OC)cc23)cc1	.	.	.	.	.	0.0%[46 µM]
CCOc1ccc2nc(SC3CC(=O)N(c4ccc(OC)cc4OC)C3=O)sc2c1 (stereo not given)	.	.	25.1µM*	-5.0%	.	?
O=C(N1CCOCC1)n1cnc2ccccc21	-9.2%	-4.5	-2.6%	-1.0%	-100.0*	-9.2%
SMILES	HPGD inh	IMPase cell inh	ALDH1A1 inh	Luc counter	PNC inhibitor	LMNA splice mod
O=C1C(=C2SCCCS2)CC/C1=C\c1ccc(F)cc1	-6.9%	5.4	4.8%	11.2µM*	19.9	14.1%
CCOC(=O)c1cc2nc(-c3ccco3)cc(C(F)(F)F)n2n1	?	.	?	2.9%	2.5	-11.9%
O=C(NC(=S)N1CCN(c2ccccn2)CC1)c1ccco1	.	.	11.2µM*	-0.3%	.	.
O=C(/C=C/c1ccc(Cl)cc1)N(Cc1ccccc1)C1CCS(=O)(=O)C1 (stereo not given)	-17.7%	4.0	12.6µM*	-0.9%	12.1	-10.7%
Cc1ccc2nc(CSc3nnc(Nc4ccccc4C)s3)cc(=O)n2c1	?	.	?	-1.9%	?	2.1%
Cc1cc(C)c(C(=O)CSc2nc3ccccc3c(=O)[nH]2)cc1C	.	.	?	-0.9%	.	?
CCC(=O)Nc1ncc2c(n1)CC(c1ccco1)CC2=O (stereo not given)	-0.2%	-5.9	?	-3.2%	?	-8.5%
Cn1c(Cc2cccs2)nnc1SCc1nc2ccccc2[nH]1	-15.0%	0.4	-2.0%	1.3%	8.2	-7.7%
CC(=O)Nc1ccc(S(=O)(=O)n2nc(-c3ccc(C)cc3)nc2N)cc1	6.31µM*	0.9	5.1%	3.3%	-15.1	?
O=C(c1ccccc1)N1CCN(c2nc3ccc([N+](=O)[O-])cc3s2)CC1	.	.	10µM*	0.8%	.	.
CCOc1ccc(/C=N/N(C)c2ccccc2)cc1OC	-10.4%	11.0	7.94µM*	5.7%	8.6	1.2%
C[C@@H]1C[C@H](OC(=O)[C@@H](O)c2ccccc2)CC(C)(C)N1C	-7.8%	11.8[20.6 µM]	4.7%[20.9 µM]	-2.0%[17.1 µM]	.	-12.4%
Cc1nc2cnc(N3CCNCC3)nc2n(C2CC2)c1=O	?	.	?	-3.6%	.	.
CSC1(SC2=NCCN2)SC2(NCCN2)S1	-8.2%	.	0.0891µM*	-5.7%[7.66 µM]	.	.
O=C(CSc1ccccc1)N1CCN(C(=O)c2ccco2)CC1	.	.	?	1.4%	.	28.1%[46 µM]
COc1ccc(OCC(=O)N/N=C/C=C/c2ccccc2)cc1	-7.2%	-1.1	5.8%	-4.6%	-115.1*	0.3%
Cc1ccc(Cn2c(CNS(=O)(=O)c3c(C)cc(C)cc3C)nc3cccnc32)cc1	.	.	.	.	.	10.2%[46 µM]
CN(Cc1nc(-c2ccccn2)no1)S(=O)(=O)c1ccc(Br)cc1	22.4µM*	3.5	?	-0.3%	20.7	-3.3%
C[C@@]12CCC3c4ccc(OC5C=CC(c6ccccc6)OC5CO)cc4CCC3C1CCC2=O (stereo not given in full)	.	.	2.2%[13.5 µM]	.	.	.
COc1ccc(-c2nc3cnc(OC)nc3n(C[C@H]3CCCO3)c2=O)cc1	.	.	?	.	.	2.1%
COc1ccc(-c2cn3cccnc3n2)cc1NC(=O)Nc1ccc(Cl)cc1	.	.	.	.	.	-7.5%[46 µM]
COC(=O)C1C(=O)C2=C(CC1C)NC(C)=C(C(=O)OC(C)C)C2c1ccc(C)o1 (stereo not given)	-5.7%	-4.0	-13.4%	0.0%	?	-8.3%
CCOC(=O)COc1ccc(Br)cc1/C=C\c1[nH]c(=O)[nH]c(=O)c1[N+](=O)[O-]	15.8µM*	.	?	8.5%	-15.7	?
CN(C)c1cccc(C(=O)Nc2nc3ccc(S(=O)(=O)N4CCCC4)cc3s2)c1	.	.	.	.	.	-5.7%[46 µM]
Nc1cc(=O)[nH]c(SC/C=C/c2ccccc2)n1	-5.6%	1.6	-2.2%	-0.8%	-27.7	-4.1%
COc1ccc(NC(=O)COc2ccc(C)cc2)c([N+](=O)[O-])c1	.	.	0.3%	0.3%	.	.
CC(C)c1ccc(NC(=S)NN(c2ccccc2)c2ccccc2)cc1	22.4µM*	.	14.1µM*	-1.1%	-84.6*	13.8%
